As a reminder, the AC50 is the concentration giving half of the maximal activity seen.

Molecules are shown by their SMILES. “And” between values parts separate entries of the source, which are not always exact repeats. Equal values may be shown once. A structure can be active in one record and inactive in another. The source made the active and inactive calls. Rule for the calls: active = hit-call score of the fitted dose curve at least 0.9, where 1 is the maximum; inconclusive = response in the unintended direction; inactive = score below 0.9.

The assay concerns Thyroperoxidase (TPO), gene 54314. Put plainly: CCTE_Simmons_AUR_rTPO: CCTE's Amplex UltraRed Assay for Thyroperoxidase (TPO) Inhibition, Simmons Lab (AID 2283662).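 For AC50: potency for loss of signal meaning inhibition of peroxidase activity.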 The protocol:
CCTE_Simmons_AUR_rTPO is a biochemical, single-readout assay that uses microsomes from rat thyroid gland in a tissue-based cell-free assay. Measurements were taken 0.5 hour after chemical dosing in a 384-well plate.CCTE_Simmons_AUR_rTPO is the assay component measured from the CCTE_Simmons_AUR_rTPO assay. It is designed to make measurements of thyroperoxidase (TPO) activity as detected with fluorescence intensity signals using the Amplex UltraRed technology as a form of enzyme activity reporter.Data from the assay component CCTE_Simmons_AUR_rTPO was analyzed at the endpoint, CCTE_Simmons_AUR_rTPO, in the positive analysis fitting direction relative to DMSO as the negative control and baseline of activity. Using a type of enzyme reporter, the Amplex UltraRed assay, loss-of-signal activity can be used to understand decreased peroxidase activity in the presence of excess […]. To generalize the intended target to other relatable targets, this assay endpoint is annotated to the oxidoreductase intended target family, where the subfamily is peroxidase.
As described previously (Paul et al., 2014), the AUR substrate was repurposed to detect peroxidase (ie, TPO) activity in the presence of excess H2O2 for the AUR-TPO assay. The reaction profile for the 384-well format AUR-TPO assay is scaled to an 80 ul assay volume containing 25 uM AUR, 300 uM H2O2, and 5 ug microsomal protein in 200 mM phosphate buffer. The assay concentration of thyroid microsomal protein was approximately […]. First, rat microsomes containing TPO and diluent 200mM potassium phosphate buffer were added to opaque, black 384-well plates (Greiner, BioExpress; Kaysville, Utah) using an automated liquid handler (BioTek MicroFlo; Winooski, Vermont) with a plastic 5 ul tubing cassette. Similarly, AUR was added next by automated liquid handling. Test compounds were administered using a HDRT as described earlier to achieve a 0.5% final DMSO concentration. Finally, H2O2 (300 uM, final concentration) was then added by the BioTek MicroFlo to initiate the reaction. Microplates were incubated at 37C in the dark for 30min. Plates were then shaken on a fluorescence plate reader (FLUOStar Optima, BMG LabTech; GmbH, Germany), and endpoint fluorescence (top read) was measured using 10 flashes per well at 544/590nm excitation/emission. Three biological replicates of technical singles were run for every chemical concentration tested. A titrated range of MMI served as a positive control for TPO inhibition on each plate of the AUR-TPO screening campaign. Test chemicals were administered as a titrated series of 8 concentrations from 5 nM up to 87.5 uM [final] for 30 minutes prior to single endpoint detection. Dimethylsulfoxide [DMSO] was used as the vehicle control. Methimazole [MMI] was used as the positive control and was administered as a titrated series of 8 concentrations from 1 nM up to 271 uM [final].
`CCC1(c2ccc(N)cc2)CCC(=O)NC1=O` (stereo not given): the AC50 is 0.935 µM (active).
The same measure, in the same setting: to `Oc1cccc2cccnc12` belongs 18.4 µM (active) and 15.9 µM (active); to `Cc1ccc2ccccc2c1C`, 34.3 µM (active); to `CCCCCCCCc1ccc(O)cc1`, 6.82 µM (active).
In the case of `CC1(C)Cc2cccc(O)c2O1`, the half-maximal activity concentration (AC50) was 12.2 µM (active).
Regarding `CC12CC1(C)C(=O)N(c1cc(Cl)cc(Cl)c1)C2=O` (stereo not given), the compound was called inactive.
As to `C[C@H]1CCCC(=O)CCC/C=C/c2cc(O)cc(O)c2C(=O)O1`, the AC50 is 3.47 µM (active).
On the same count and under the same terms, the value for `Cc1ccc(N)cc1Cl` was 0.0109 µM (active); that for `COP(=O)(OC)O/C(=C\Cl)c1cc(Cl)c(Cl)cc1Cl` was 48.3 µM (active).
As to `CCOP(=S)(OCC)SCSP(=S)(OCC)OCC`, the AC50 was 9.6 µM (active).
Consider `O=C(O)C(F)(F)C(F)(F)C(F)(F)C(F)(F)C(F)(F)C(F)(F)F`, for which the half-maximal activity concentration (AC50) is 16.5 µM (active) and the call was inactive.
Consider `OCc1ccco1`, for which the AC50 was 28.5 µM (active).
In the case of `CC1(C)CCC(Cc2ccc(Cl)cc2)C1(O)Cn1cncn1` (stereo not given), the result was inactive.
For `Clc1ccc(COC(Cn2ccnc2)c2ccc(Cl)cc2Cl)cc1` (stereo not given), the AC50 is 43.8 µM (active).
As for `CC(C)(C)c1cc(O)ccc1O`, the AC50 was 1.84 µM (active) [middle of 5 runs].
Take `Clc1ccc(C2(Cn3cncn3)CC(Br)CO2)c(Cl)c1` (stereo not given): the compound was called inactive.
As for `CC(C)(C)CC(C)(C)c1ccc(O)cc1`, the AC50 is 11.6 µM (active).
In the case of `O=C(Nc1ccc2[nH]ccc2c1)c1cc2cc(F)ccc2n1Cc1cccc(F)c1`, the AC50 is 1.62 µM (active).
`CC(C)(c1ccc(OCC2CO2)cc1)c1ccc(OCC2CO2)cc1` (stereo not given): the AC50 was 43.5 µM (active).
In the case of `CCOP(=S)(OCC)Oc1nc(Cl)c(Cl)cc1Cl`, the AC50 is 10.4 µM (active).
On to `COP(=S)(OC)Oc1ccc(Sc2ccc(OP(=S)(OC)OC)cc2)cc1`, for which the concentration at half-maximal activity (AC50) was 11.6 µM (active).
As to `CCC(C)(C)c1ccc(O)c(C(C)(C)CC)c1`, the AC50 was 4.15 µM (active).
For `NNC(=S)NN`, the AC50 was 0.205 µM (active).
Turning to `CC(C)c1cccc(C(C)C)c1O`, the AC50 is 10.3 µM (active).
Regarding `CCCCCCCCSC(=O)Oc1cc(Cl)nnc1-c1ccccc1`, the concentration at half-maximal activity (AC50) is 43.8 µM (active).
Consider `CCOC(=O)Nc1cccc(OC(=O)Nc2ccccc2)c1`, for which the AC50 is 1.38 µM (active).
In the case of `CC(C)(c1ccccc1)c1ccc(O)c(C(C)(C)c2ccccc2)c1`, the AC50 is 19.6 µM (active).
Turning to `O=C(O)C(Cl)(Cl)Cl`, the compound was classed as inactive.
Consider `Cc1ccccc1N`, for which the AC50 is 2.19 µM (active) and 2.51 µM (active).

The values above are taken from PubChem BioAssay (EPA / NIEHS).
